Source: the supplement of paper PMC13380429

Tested on: Vero E6 infected with SARS-CoV-2
Assay: inhibition of SARS-CoV-2 cytopathic effect; higher = more antiviral protection, active = above 15
Details: 48 h

Measured: inhibition of SARS-CoV-2 cytopathic effect

COC1=CC(=O)C[C@@H](C)[C@]12Oc1c(Cl)c(OC)cc(OC)c1C2=O [griseofulvin]
inactive: 1 nM 1.17% | 8.33 nM 0.82% | 100 nM 0.95% | 833.33 nM 2.52% | 10000 nM 1.84%

O=C(OCCN1CCCCC1)c1c[nH]c2ccccc12
inactive: 1 nM 0.38% | 8.33 nM 2.59% | 100 nM 1.63% | 833.33 nM -1.42% | 10000 nM -6.53%

CCOC(=O)CCC(=O)O[C@H]1[C@H](O[C@@H]2[C@@H](C)[C@H](O[C@H]3C[C@@](C)(OC)[C@@H](O)[C@H](C)O3)[C@@H](C)C(=O)O[C@H](CC)[C@@](C)(O)[C@H](O)[C@@H](C)C(=O)[C@H](C)C[C@@]2(C)O)O[C@H](C)C[C@@H]1N(C)C [erythromycin-ethylsuccinate]
inactive: 1 nM 0.01% | 8.33 nM 0.11% | 100 nM 0.57% | 833.33 nM 0.29% | 10000 nM -0.24%

CC(C)N(CCC(C(N)=O)(c1ccccc1)c1ccccn1)C(C)C (stereo not given) [disopyramide]
inactive: 1 nM -2.08% | 8.33 nM -2.32% | 100 nM -1.92% | 833.33 nM -0.48% | 10000 nM -5.17%

CC1(C)CC(=O)c2c(C(F)(F)F)nn(-c3ccc(C(N)=O)c(N[C@H]4CC[C@H](OC(=O)CN)CC4)c3)c2C1
inactive: 1 nM -1.61% | 8.33 nM 1.43% | 100 nM 2.1% | 833.33 nM -2.15% | 10000 nM -0.73%

Nc1c2c(nc3c1CCC3)CCCC2 [ipidacrine]
inactive: 1 nM 1.46% | 8.33 nM 1.94% | 100 nM 1.19% | 833.33 nM 0.32% | 10000 nM 3.14%
